In the library only some 7.1% were active in any assay of this set; here they are far more common.
SW480 rerep = induces DNA re-replication in SW480 colon adenocarcinoma cells. Potency, µM (series often up to 46.1 µM), actives largely listed as activators. SW480 DNA re-replication, Hoechst DNA content imaging, 48 h. 1.8% of 340,000 active; also: nearly all actives have a fitted effect of over 55% in size
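First, 250 cells per well were seeded. Next, compound or vehicle (23 nL) was pinned in, plates sat 48 hr at 37 C. Finally Hoechst was added for 40 min before fluorescence scanning.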
MCF10A rereplic = DNA re-replication induction in MCF 10a cells. MCF 10A DNA re-replication, Hoechst nuclear intensity, 48 h. Potency, µM (highest dose often 46.1 µM), most hits filed as activators. 2.9% of 350,000 active. AID 624296; also: nearly all actives have a fitted effect of over 50% in size
ATXN viability = reduces viability in counter-screen for ATXN expression inhibitors; Potency, µM (highest dose often 56.7 µM), hits mostly cytotoxic; S2 cells (HEK-293 line with an ATXN2-luciferase reporter) viability, CellTiter-Fluor protease fluorescence, 24 h; AID 651635; 0.49% of 400,000 active; also: nearly all actives have a fitted effect of over 40% in size
ATXN2 expr inh = ATXN2 expression inhibition. HEK-293 ATXN2-luciferase reporter, luminescence, 24 h. Potency, µM (series often up to 57 µM), most hits filed as inhibitors. 0.72% of 360,000 active; also: nearly all actives have a fitted effect of over 55% in size
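qHTS (up to 57 uM final) was run with 24 h compound exposure of reporter cells at 37 °C. Each well was multiplexed: SteadyGlo luminescence measured ATXN2-luciferase expression after a fluorogenic Gly-Phe-AFC viability readout (25 uM final).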
IL-1B inflam inh = inflammasome signaling inhibition, IL-1 beta readout | THP-1 LPS/ATP IL-1B secretion, AlphaLISA, 16 h; active compounds read low | 4.7% of 360,000 active | AID 743279 | activity change, % at 57.5 µM; in the data active = activity change below about -50%; inconclusive = mostly about -30% to -49%
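Secreted IL-1B measured by AlphaLISA bead assay after 16 h compound exposure of THP-1 cells; compounds (final up to 57.5 uM) added 1 h before LPS (250 ng/mL) and ATP (1.25 mM) stimulation; lower signal means less secretion.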
PINK1 modulator = modulators of PINK1 expression; PINK1 immunofluorescence, high-content cytometry, 24 h; Potency, µM (series often up to 76.6 µM), hits mostly activators; 0.2% of 410,000 active; AID 624263; active = well fitted activation curve with a large enough effect; inconclusive = small, poorly fitted or top-dose-only effect; cell line not stated here; also: nearly all actives have a fitted effect of over 65% in size
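PINK1 protein level read as immunofluorescence by microplate cytometer in a fixed, stained stable cell line after 24 h exposure to five compound concentrations, with CCCP as control.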
Numbers stand for hits; n = inactive; u = inconclusive; x = no result given; [ ] = another dose, or the depositor's remark. Unless noted, calls follow the shape of the dose curve; as a rule, active = well fitted curve in the direction sought with a large enough effect; inconclusive = small, poorly fitted or top-dose-only effect, or another doubt; inactive = no such curve, though single readings can be large; an effect the other way counts as inactive or inconclusive.

SMILES	SW480 rerep	MCF10A rereplic	ATXN viability	ATXN2 expr inh	IL-1B inflam inh	PINK1 modulator
COC(=O)C1=C(c2ccc(F)cc2OCc2ccccc2)C[C@@H]2CC[C@H]1N2C(=O)NCc1ccc(C)cc1	u	n	u	u	-59.0	n
CCOC(=O)[C@]12Cc3c(cc(OC)c(OC)c3OC)[C@H]1N(C1CCCCC1)C(=O)c1ccccc12	x	x	8.91µM	6.31µM	-112.7	n
COC(=O)c1c(N)n(Cc2ccc(OC)cc2)c2nc3ccccc3nc12	u	n	n	n	n	n
Nc1ccc(C2(c3ccc(N)cc3)c3ccccc3-c3ccccc32)cc1	n	n	n	x	-171	n
CC12CCC(O)CC1CCC1C2CCC2(C)C(C3=CC(=O)OC3)CCC12O (stereo not given)	5.8µM	u	u	0.84µM	-65	n
C[n+]1c(-c2ccccc2)cc(CCCCc2cc(-c3ccccc3)[n+](C)c(-c3ccccc3)c2)cc1-c1ccccc1	n	u	n	u	-100.3	31.6µM
CC1CCN(C(CC(=O)c2ccccc2)C(=O)c2ccccc2)CC1 (stereo not given)	6.51µM	3.66µM	n	u	-66.8	n
CNC(C)[C@@H](O)c1ccc(O)cc1 (stereo not given in full)	n	n	x	x	x	x
CC(C)OCCCNC(=O)c1c(N)n(Cc2cccs2)c2nc3ccccc3nc12	3.66µM	1.84µM	n	u	-63.0	n
COc1ccc(OC)c(CC(C)N)c1 (stereo not given)	x	x	u	n	x	x
O=C(NC(O)C(Cl)(Cl)Cl)NC(O)C(Cl)(Cl)Cl (stereo not given)	n	n	n	n	x	x
CC12CCC(O)CC1CCC1C2CCC2(C)C(C3=CC(=O)OC3)C(O)CC12O (stereo not given)	23µM	2.1µM	u	u	-74	n
CC(=O)C1CCOC1=O (stereo not given)	x	x	n	n	x	x
CCC1/C=C/C=CCC(C)C(O)[C@@](C)(O)C(=O)C(C)C(O)C(C)C(=O)C(C)C(O)C(C)C=CC(=O)O[C@H]2C(C)C(CC1)O[C@]1(CCC(C)C(CC(C)O)O1)C2C (stereo not given in full)	x	x	x	x	x	n
Cc1ccc(C(=O)N[C@@H](C)CN2C3=NC[C@@H](Cc4ccccc4)N3C[C@H]2Cc2ccc(O)cc2)cc1Br	n	n	25.1µM	u	n	n
CN1/C(=C\C=C2C(=O)NC(=O)NC2=O)C(C)(C)c2ccccc21	n	n	u	n	n	n
COc1cc([N+](=O)[O-])c2nc(C)ccc2c1[N+](=O)[O-]	14.6µM	u	28.2µM	n	n	n
CC(C)N(CCNC(=O)CN1CCCC1=O)C(C)C	x	x	x	n	x	x
N#CC(C#N)=C(C#N)c1ccc(Nc2ccccc2)cc1	u	u	n	n	-90.5	n
CCCNC(=O)Cn1cnc2sc(C(=O)N3CCC4(CC3)OCCO4)c(C)c2c1=O	n	n	n	n	n	n
Cc1ccc(N2Cc3ccccc3C2=N)cc1[N+](=O)[O-]	n	n	n	n	n	n
O=C(NCCc1ccccc1)[C@@H]1CC=C[C@@H]2CCN(Cc3ccc(Cl)c(Cl)c3)C(=O)[C@@H]21	u	u	x	n	n	n
CC(C)N[C@@H]1CCn2c(=O)[nH]c3cccc(c32)[C@@H]1O	x	x	x	n	x	x
COc1cccc(/C=N/NC(=O)c2c(C)nc3ccc(Br)cn23)c1	u	n	n	n[11.3 µM]	n	n
COCCO[C@H]1CC[C@@]2(C)C(=CCC3C2CC[C@@]2(C)C3CC[C@]2(C)O)C1 (stereo not given in full)	u	u	n	n	-72	n
Nc1ccccc1	x	x	n	n	x	x
CCCCNC(=O)/C(C#N)=c1\s/c(=C\c2ccccc2OC(F)F)c(=O)n1CCCOC	n	n	n	n	n	u
